The whole screen tested about 5,500 compounds, of which about 2,000 (36%) were called active. Not shown: some 18% with an inconclusive outcome. Cut-off read from the data, not from the text of the source: active = normalized growth mostly below about 0.91 (no sharp cut-off); inconclusive = no clear call, values can overlap the other calls; inactive = mostly above about 0.92. The list shows a part of the results.
Assay: chemical genetic growth profiling, strain panel (AID 1159580);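 note: tested at 20 µM; growth read once vehicle control cultures reached saturation at 30 °C; 1 = growth at the plate median or of vehicle wells; lower values mean less growth of the strain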
Details: growth OD

Measured: normalized growth

C=C1c2cccc(O)c2C(O)=C2C(=O)[C@]3(O)C(O)=C(C(N)=O)C(=O)[C@@H](N(C)C)[C@@H]3[C@@H](O)[C@H]12
inactive: S. cerevisiae deletion strains, locus YJR075W, strain HOC1, hits give low values 0.992 | S. cerevisiae deletion strains, locus YKL009W, strain mrt4, hits give low values 1.03 | S. cerevisiae deletion strains, locus YKL068W, hits give low values 0.989 | S. cerevisiae deletion strains, locus YKL085W, strain MDH1 (second series), hits give low values 0.978 | S. cerevisiae deletion strains, locus YKL085W, strain MDH1, hits give low values 0.978 | S. cerevisiae deletion strains, locus YKL160W, strain elf1, hits give low values 1.02 | S. cerevisiae deletion strains, locus YKL190W, strain CNB1, hits give low values 0.992 | S. cerevisiae deletion strains, locus YKR001C, strain vps1, hits give low values 0.961 | S. cerevisiae deletion strains, locus YKR026C, strain gcn3, hits give low values 0.994 | S. cerevisiae deletion strains, locus YLL001W, strain dnm1, hits give low values 1.01 | S. cerevisiae deletion strains, locus YLL026W, hits give low values 1.02 | S. cerevisiae deletion strains, locus YLL041C, strain sdh2, hits give low values 1.02 | S. cerevisiae deletion strains, locus YLR027C, strain aat2, hits give low values 1.01 | S. cerevisiae deletion strains, locus YLR039C, strain RIC1, hits give low values 0.94 | S. cerevisiae deletion strains, locus YLR058C, strain SHM2, hits give low values 0.975 | S. cerevisiae deletion strains, locus YLR102C, strain apc9, hits give low values 1 | S. cerevisiae deletion strains, locus YLR113W, strain HOG1, hits give low values 0.986 | S. cerevisiae deletion strains, locus YLR221C, strain rsa3, hits give low values 0.996 | S. cerevisiae deletion strains, locus YLR258W, strain gsy2, hits give low values 1 | S. cerevisiae deletion strains, locus YLR262C, strain YPT6 (second series), hits give low values 1.01 | S. cerevisiae deletion strains, locus YLR262C, strain YPT6, hits give low values 0.967 | S. cerevisiae deletion strains, locus YLR268W, strain sec22, hits give low values 0.905 | S. cerevisiae deletion strains, locus YLR320W, strain mms22, hits give low values 1.01 | S. cerevisiae deletion strains, locus YLR330W, strain CHS5, hits give low values 0.969 | S. cerevisiae deletion strains, locus YLR342W, strain FKS1 (second series), hits give low values 0.979 | S. cerevisiae deletion strains, locus YLR342W, strain FKS1, hits give low values 1.01 | S. cerevisiae deletion strains, locus YLR357W, strain rsc2, hits give low values 1.01 | S. cerevisiae deletion strains, locus YLR370C, strain arc18, hits give low values 1.02 | S. cerevisiae deletion strains, locus YLR371W, strain rom2, hits give low values 0.991 | S. cerevisiae deletion strains, locus YLR384C, strain iki3, hits give low values 1.03 | S. cerevisiae deletion strains, locus YLR418C, strain cdc73, hits give low values 0.972 | S. cerevisiae deletion strains, locus YML016C, strain PPZ1, hits give low values 0.979 | S. cerevisiae deletion strains, locus YML032C, strain rad52, hits give low values 0.959 | S. cerevisiae deletion strains, locus YML120C, strain ndi1, hits give low values 1.01 | S. cerevisiae deletion strains, locus YML124C, strain tub3, hits give low values 0.991 | S. cerevisiae deletion strains, locus YMR058W, strain fet3, hits give low values 0.986 | S. cerevisiae deletion strains, locus YMR078C, strain ctf18, hits give low values 1 | S. cerevisiae deletion strains, locus YMR125W, strain sto1, hits give low values 0.998 | S. cerevisiae deletion strains, locus YMR129W, hits give low values 0.998 | S. cerevisiae deletion strains, locus YMR205C, strain PFK2, hits give low values 1.02 | S. cerevisiae deletion strains, locus YMR223W, strain ubp8, hits give low values 0.992 | S. cerevisiae deletion strains, locus YMR231W, strain pep5, hits give low values 1.01 | S. cerevisiae deletion strains, locus YMR263W, strain SAP30, hits give low values 0.976 | S. cerevisiae deletion strains, locus YMR307W, strain GAS1, hits give low values 1.02 | S. cerevisiae deletion strains, locus YNL067W, strain RPL9B, hits give low values 0.95 | S. cerevisiae deletion strains, locus YNL071W, strain lat1, hits give low values 1.03 | S. cerevisiae deletion strains, locus YNL128W, strain TEP1, hits give low values 0.976 | S. cerevisiae deletion strains, locus YNL153C, strain GIM3, hits give low values 0.925 | S. cerevisiae deletion strains, locus YNL183C, strain NPR1, hits give low values 0.922 | S. cerevisiae deletion strains, locus YNL209W, strain ssb2, hits give low values 1.01 | S. cerevisiae deletion strains, locus YNL233W, strain BNI4, hits give low values 0.965 | S. cerevisiae deletion strains, locus YNL248C, strain rpa49, hits give low values 1.06 | S. cerevisiae deletion strains, locus YNL250W, strain rad50, hits give low values 0.987 | S. cerevisiae deletion strains, locus YNL271C, strain bni1, hits give low values 0.954 | S. cerevisiae deletion strains, locus YNL298W, strain CLA4, hits give low values 0.981 | S. cerevisiae deletion strains, locus YNL307C, strain MCK1, hits give low values 1 | S. cerevisiae deletion strains, locus YNL322C, strain KRE1 (second series), hits give low values 1.01 | S. cerevisiae deletion strains, locus YNL322C, strain KRE1, hits give low values 0.991 | S. cerevisiae deletion strains, locus YNR049C, strain mso1, hits give low values 1.04 | S. cerevisiae deletion strains, locus YNR052C, strain pop2, hits give low values 0.982 | S. cerevisiae deletion strains, locus YOL006C, strain TOP1, hits give low values 0.891 | S. cerevisiae deletion strains, locus YOL012C, strain htz1 0.75 | S. cerevisiae deletion strains, locus YOL147C, strain pex11, hits give low values 0.995 | S. cerevisiae deletion strains, locus YOR001W, strain rrp6, hits give low values 1.04 | S. cerevisiae deletion strains, locus YOR061W, strain CKA2, hits give low values 0.979 | S. cerevisiae deletion strains, locus YOR069W, strain VPS5, hits give low values 1 | S. cerevisiae deletion strains, locus YOR070C, strain gyp1, hits give low values 1 | S. cerevisiae deletion strains, locus YOR080W, strain dia2, hits give low values 1.02 | S. cerevisiae deletion strains, locus YOR083W, strain WHI5, hits give low values 1.01 | S. cerevisiae deletion strains, locus YOR106W, strain vam3, hits give low values 1.01 | S. cerevisiae deletion strains, locus YOR136W, strain idh2, hits give low values 1 | S. cerevisiae deletion strains, locus YOR144C, strain elg1, hits give low values 1 | S. cerevisiae deletion strains, locus YOR184W, strain ser1, hits give low values 0.98 | S. cerevisiae deletion strains, locus YOR231W, strain MKK1, hits give low values 0.964 | S. cerevisiae deletion strains, locus YOR265W, strain rbl2, hits give low values 1.01 | S. cerevisiae deletion strains, locus YOR270C, strain vph1, hits give low values 1 | S. cerevisiae deletion strains, locus YOR290C, strain snf2, hits give low values 0.998 | S. cerevisiae deletion strains, locus YOR316C, strain cot1, hits give low values 0.988 | S. cerevisiae deletion strains, locus YPL051W, strain arl3, hits give low values 1 | S. cerevisiae deletion strains, locus YPL055C, strain LGE1, hits give low values 0.951 | S. cerevisiae deletion strains, locus YPL078C, strain atp4, hits give low values 1.03 | S. cerevisiae deletion strains, locus YPL106C, strain sse1, hits give low values 0.995 | S. cerevisiae deletion strains, locus YPL240C, strain hsp82, hits give low values 1.01 | S. cerevisiae deletion strains, locus YPL241C, strain CIN2, hits give low values 0.998 | S. cerevisiae deletion strains, locus YPL256C, strain CLN2, hits give low values 0.964 | S. cerevisiae deletion strains, locus YPR119W, strain clb2, hits give low values 0.994 | S. cerevisiae deletion strains, locus YPR141C, strain kar3, hits give low values 0.981 | S. cerevisiae deletion strains, locus YPR163C, strain tif3, hits give low values 0.992 | S. cerevisiae deletion strains, locus YPR167C, strain met16, hits give low values 0.983 | S. cerevisiae deletion strains, strain wtn01, hits give low values 0.932 | S. cerevisiae strains, strain wild type, hits give low values 0.969

— PubChem BioAssay AID1159580 (chemical genetic matrix, 2015)
